The values that follow come from PubChem BioAssay (NCI).

Experiment [1] can be described thus: NCI Yeast Anticancer Drug Screen. Data for the rad50 strain (AID 155).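 Note: 0% = growth of vehicle-only cultures of the same strain.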 The note with it: S. cerevisiae rad50 strain growth inhibition, stronger effect = higher value. The method, boiled down:
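Vehicle-treated cultures provide the reference for the growth inhibition reported for compound-exposed, repair-deficient yeast.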

Experiment [2] can be described thus: NCI Yeast Anticancer Drug Screen. Data for the mec2-1 strain (AID 157). The settings on record: S. cerevisiae mec2-1 strain, stronger effect = higher value. The method, boiled down:
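Cells of the genetically defined mec2-1 yeast strain are incubated with test compound. Inhibition of growth is calculated against vehicle-treated controls.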

Experiment [3] in a line: NCI Yeast Anticancer Drug Screen. Data for the sgs1 mgt1 strain (AID 161).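 Note: 0% = growth of cultures given vehicle only.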 The settings on record: S. cerevisiae sgs1 mgt1 strain, stronger effect = higher value. A digest of the protocol: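 Inhibition of yeast growth, normalised to vehicle-treated controls, is reported for a strain bearing genetic alterations in DNA damage repair.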
The nature of experiment [4]: NCI Yeast Anticancer Drug Screen. Data for the cln2 rad14 strain (AID 165).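 Note: 0% = growth equal to vehicle treated cultures.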 The note with it: S. cerevisiae cln2 rad14 strain, stronger effect = higher value. A digest of the protocol: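 The screen exposed genetically defined yeast (cln2 rad14) to test compounds and scored growth inhibition relative to vehicle-treated controls.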
A short description of experiment [5]: NCI Yeast Anticancer Drug Screen. Data for the bub3 strain (AID 167). The note with it: S. cerevisiae bub3 mutant strain, stronger effect = higher value. The method, boiled down: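 Mutant yeast screening strain plus compound; vehicle-treated cultures serve as the 0% inhibition reference.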
Experiment [6] can be described thus: NCI Yeast Anticancer Drug Screen. Data for the mlh1 rad18 strain (AID 175). The note with it: S. cerevisiae mlh1 rad18 strain growth inhibition, stronger effect = higher value. A digest of the protocol:
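Compound-treated yeast growth, normalised to vehicle controls. Strain bears defined DNA repair mutations.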

Setting [7] is: at 5.0 µM (retest, dose inferred, filed as 0.5).
[8] abbreviates: at 50.0 µM (retest, dose inferred, filed as 5.0).

Values joined by “and” are separate entries in the source; they are usually repeats but may differ in a detail not shown here. Equal entries are not always repeated. About 79,000 compounds went through this panel and 15% of them were active in at least one assay; those are over-represented in the sample as a whole. Some structures have more than one record in an assay (separate samples or runs), and their calls can disagree. Active and inactive are the calls of the source. Cut-off read from the data, not from the text of the source: active = growth inhibition above about 70%; inactive = the rest.

With `CC(=O)NC1C(O)OC(CO)C(OC2OC(CO)C(O)C(O)C2NC(=O)NCCCCCCNC(=O)n2cc(F)c(=O)[nH]c2=O)C1O` (stereo not given), the growth inhibition was 3% (inactive) and 85% (active) in experiment [1] (setting [7]); 58% (inactive) and 98% (active) in experiment [1] (setting [8]); 43.1% (inactive) and 91.9% (active) in experiment [1] (at 50.0 µM); -5% (inactive) and 78% (active) in experiment [2] (setting [7]); 70% (active) and 99% (active) in experiment [2] (setting [8]); 72.2% (active) and 93.5% (active) in experiment [2] (at 50.0 µM). In addition, the growth inhibition in experiment [3] (setting [7]) is 7% (inactive) and 93% (active); in experiment [3] (setting [8]), 81% (active) and 98% (active); in experiment [3] (at 50.0 µM), 78.8% (active) and 88.5% (active); in experiment [4] (setting [7]), 8% (inactive) and 52% (inactive); in experiment [4] (setting [8]) it was 20% (inactive) and 98% (active); in experiment [4] (at 50.0 µM), 24.8% (inactive) and 63.7% (inactive). Also, the growth inhibition is 5% (inactive) and 46% (inactive) in experiment [5] (setting [7]); 19% (inactive) and 99% (active) in experiment [5] (setting [8]); 25.2% (inactive) and 75.5% (active) in experiment [5] (at 50.0 µM); 4% (inactive) and 87% (active) in experiment [6] (setting [7]); 48% (inactive) and 98% (active) in experiment [6] (setting [8]); 37% (inactive) and 86.8% (active) in experiment [6] (at 50.0 µM).
With `O=C(CC1=Nc2nnc(CCCCCCCc3nnc4n3C(=O)C(CC(=O)c3ccc5ccccc5c3)=N4)n2C1=O)c1ccc2ccccc2c1`, the growth inhibition in experiment [1] (setting [7]) is 1% (inactive); in experiment [1] (setting [8]), 85% (active); in experiment [1] (at 50.0 µM), 17.9% (inactive); in experiment [2] (setting [7]), 1% (inactive); in experiment [2] (setting [8]), 92% (active); in experiment [2] (at 50.0 µM), 9.85% (inactive). Further, the growth inhibition in experiment [3] (setting [7]) was -2% (inactive); in experiment [3] (setting [8]), 93% (active); in experiment [3] (at 50.0 µM), 18.4% (inactive); in experiment [4] (setting [7]) it was 6% (inactive); in experiment [4] (setting [8]) it was 85% (active); in experiment [4] (at 50.0 µM), 82.1% (active). Besides, the growth inhibition in experiment [5] (setting [7]) is 6% (inactive); in experiment [5] (setting [8]) it was 88% (active); in experiment [5] (at 50.0 µM), 1.75% (inactive); in experiment [6] (setting [7]) it was 3% (inactive); in experiment [6] (setting [8]) it was 37% (inactive); in experiment [6] (at 50.0 µM) it was 26.9% (inactive).
On to `COc1ccc2nc3cc(Cl)ccc3c(NCCCNCc3cc(OC)c(OC)c(OC)c3)c2c1`, for which the growth inhibition is 18% (inactive) in experiment [1] (setting [7]); 92% (active) in experiment [1] (setting [8]); 98.2% (active) in experiment [1] (at 50.0 µM); -3% (inactive) in experiment [2] (setting [7]); 62% (inactive) in experiment [2] (setting [8]); 98.3% (active) in experiment [2] (at 50.0 µM). Also, the growth inhibition in experiment [3] (setting [7]) was 6% (inactive); in experiment [3] (setting [8]), 87% (active); in experiment [3] (at 50.0 µM) it was 98.3% (active); in experiment [4] (setting [7]) it was 21% (inactive); in experiment [4] (setting [8]) it was 83% (active); in experiment [4] (at 50.0 µM) it was 98.8% (active). The growth inhibition in experiment [5] (setting [7]) is 22% (inactive); in experiment [5] (setting [8]), 82% (active); in experiment [5] (at 50.0 µM) it was 98.8% (active); in experiment [6] (setting [7]) it was 3% (inactive); in experiment [6] (setting [8]), 92% (active); in experiment [6] (at 50.0 µM), 98% (active).
Turning to `COc1cc(O)c2c(c1)C(=O)c1cc3c(c(O)c1C2=O)C(OC1OC(C)C(OC)C(O)C1OC)C(OC)C(C)(O)C3=O` (stereo not given), the growth inhibition in experiment [1] (setting [7]) was 81% (active); in experiment [1] (setting [8]), 98% (active); in experiment [1] (at 50.0 µM), 98.8% (active) and 90.6% (active); in experiment [2] (setting [7]), 24% (inactive); in experiment [2] (setting [8]), 98% (active); in experiment [2] (at 50.0 µM), 99.2% (active) and 93% (active). The growth inhibition in experiment [3] (setting [7]) was 20% (inactive); in experiment [3] (setting [8]), 98% (active); in experiment [3] (at 50.0 µM), 99.5% (active) and 92.3% (active); in experiment [4] (setting [7]), 22% (inactive); in experiment [4] (setting [8]) it was 98% (active); in experiment [4] (at 50.0 µM) it was 98.3% (active) and 89.2% (active). The growth inhibition was -6% (inactive) in experiment [5] (setting [7]); 98% (active) in experiment [5] (setting [8]); 99% (active) and 90.5% (active) in experiment [5] (at 50.0 µM); 29% (inactive) in experiment [6] (setting [7]); 96% (active) in experiment [6] (setting [8]); 99.2% (active) and 90.9% (active) in experiment [6] (at 50.0 µM).
With `O=C(N/C=C/C=C/Sc1ccccc1)OCc1ccccc1`, the growth inhibition in experiment [1] (setting [7]) is 6% (inactive); in experiment [1] (setting [8]) it was 97% (active); in experiment [1] (at 50.0 µM) it was 0.05% (inactive); in experiment [2] (setting [7]) it was -6% (inactive); in experiment [2] (setting [8]), 98% (active); in experiment [2] (at 50.0 µM), 21.8% (inactive). The growth inhibition in experiment [3] (setting [7]) is -20% (inactive); in experiment [3] (setting [8]) it was 98% (active); in experiment [3] (at 50.0 µM), 38.6% (inactive); in experiment [4] (setting [7]), 23% (inactive); in experiment [4] (setting [8]) it was 97% (active); in experiment [4] (at 50.0 µM) it was -4.35% (inactive). In addition, the growth inhibition in experiment [5] (setting [7]) was 5% (inactive); in experiment [5] (setting [8]), 99% (active); in experiment [5] (at 50.0 µM), 2.2% (inactive); in experiment [6] (setting [7]), -8% (inactive); in experiment [6] (setting [8]) it was 98% (active); in experiment [6] (at 50.0 µM), 17.6% (inactive).
